Pf Dd2 inh: blocks in vitro growth of P. falciparum Dd2. P. falciparum Dd2 growth, SYBR Green, 72 h. Potency, µM (highest dose often 28.9 µM), for inactives: at the top dose activity, negative = inhibition, actives largely listed as inhibitors. 120,000 compounds, 4.3% hits; active = well fitted inhibition curve with a large enough effect;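 also: plate controls were DMSO vehicle for no effect and reference drug for full effect; nearly all actives have a fitted effect of over 65% in size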
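Readout: SYBR Green fluorescence, 485 nm excitation, 535 nm emission, after ~16 h lysis at 37C. Before that, Dd2-infected red cells (2.5% hematocrit) grew 72 h with compound, 29 uM top final concentration.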
* = called active by the depositor; i = inactive; [ ] = remark or other dose. Shown is part of a subset that was picked to be rich in hits. Potency is read from the fitted curve at half-maximal effect.

SMILES	Pf Dd2 inh
O=C(C[C@H]1NC(=O)c2ccccc2NC1=O)NC1CCCCC1	-11.4%
O=C(c1ccc(Cl)cc1)N1CC2(CCN(C3CCCCC3)C2)Cc2ccccc21 (stereo not given)	10µM*
Fc1ccc(CCC2CCCNC2)cc1F (stereo not given)	7.08µM*
O=Cc1ccc(-c2cccc(Cl)c2)cc1	10.0%[44.1 µM]
COCCN(C)C[C@@H]1CN(C(=O)c2cnn(-c3ccccc3)c2)C[C@@H]1CO	11.6%
CCC(=O)N1Cc2ccccc2CC2(CCCN2Cc2ccccn2)C1 (stereo not given)	4.8%
Cc1cnc(CC2CCN(C(=O)NC(C)(C)C)CC2)n1Cc1ccc(F)cc1	i
COc1ccccc1N1CCN(C(=O)Cn2ccn3nc(-c4ccc(F)cc4)c(CO)c3c2=O)CC1	8.91µM*
CCOc1ccccc1NC(=O)CN1C(=O)C(c2ccccc2)=NC12CCCCCC2	i
CCN1c2cc(C(=O)N3CCN(c4ccc(C)cc4)CC3)ccc2C(=O)N2CCCCC21 (stereo not given)	i
CC(C)Cc1cc(Cn2cc(-c3cncnc3)nn2)no1	5.6%
Cc1cc(=O)n(CC(=O)N2CCCC(C)(c3ccccc3)C2)nc1C (stereo not given)	-7.9%
COc1ccc(-c2nc(CC3CCNC3)no2)cc1 (stereo not given)	9.1%
COc1ccc(C2C(C(N)=O)=C(C)Nc3nc(-c4ccccc4Cl)nn32)cc1 (stereo not given)	-21.9%
Cc1nn(-c2ccccn2)c(C)c1[C@@H]1C=C[C@@H](NC(=O)NCc2ccccc2)C1	i
CCN1CCC2(CCC1=O)CN(C(=O)CCCc1cccs1)CCN2C (stereo not given)	10.8%
COc1ccc(CCC(=O)Nc2cccc(-c3nnc4n3CCCC4)c2)cc1	7.94µM*
O=C(c1ccccn1)N1CCC(c2cc(-c3ccc(F)cc3)n[nH]2)CC1	13.2%[5.79 µM]
COc1ccccc1NC(=O)c1c(NC(=O)c2ccccc2F)sc2c1CCC2	49.3%
Cc1ccc(-c2cc3c(=O)n(CCNC(=O)c4ccc(N(C)C)cc4)ccn3n2)c(C)c1	10µM*
COc1ccc(-c2ccc3nnc(CNC(=O)Cc4cccc(OC)c4)n3n2)cc1	i
Cc1cnc(C(=O)N2CCC(Oc3cccnc3)C2)cn1 (stereo not given)	2.8%
Cc1cc(C)c2c(N)c(C(=O)Nc3ccccc3C(F)(F)F)sc2n1	18.6%
O=C(Cn1ncc2c([nH]c3ccccc32)c1=O)NCC1CCN(Cc2ccc(F)cc2)CC1	i
O=C(C1CCCCC1)N1CCC(OC2CCN(Cc3ccccc3)CC2)CC1	i
SMILES	Pf Dd2 inh
Cc1ccc2nc(N(Cc3cccnc3)C(=O)c3ccco3)sc2c1	10µM*
COc1cccc(-c2nc(SCC(=O)Nc3ccc4c(c3)OCO4)c(-c3ccccc3)[nH]2)c1	-22.0%
O=C(c1ccc2ccccc2c1)N1C[C@@H]2C[C@H](C1)c1ccc(NS(=O)(=O)Cc3ccccc3)c(=O)n1C2	i
CCC(Oc1ccccc1)C(=O)Nc1cccc(OCc2cc(=O)n3cccc(C)c3n2)c1 (stereo not given)	i
CCn1ccc2cc(S(=O)(=O)N3CCC(C(=O)NCCc4ccccc4)CC3)ccc21	-8.9%
Cc1ccc(-c2nnc(CN3CCC4(CC3)CC(=O)N(CC(C)C)C4)o2)n1C	1.8%
O=C1[C@H]2CN(S(=O)(=O)c3ccc(F)cc3)CCN2C(=O)N1CCO	19.2%[44.1 µM]
O=C(O)CCC(=O)N1CCC2(Cc3ccccc3N(C(=O)c3ccc(Cl)cc3)C2)C1 (stereo not given)	i
Cc1ccc(NC(=O)C2CCN(S(=O)(=O)c3c(C)noc3C)CC2)cc1C	-9.3%
C1CCC(c2nc(CCOCC3CCOCC3)no2)NC1 (stereo not given)	i
O=C(Cn1ccn2nc(-c3ccc(F)cc3)c(CO)c2c1=O)Nc1cc(F)ccc1F	-8.7%
COC(=O)N1CCC2(C1)N=C(c1cccnc1)C(=O)N2 (stereo not given)	21.8%[44.1 µM]
CCOC(=O)c1c(NC(=O)CSc2nc(-c3ccccc3)cc(C(F)(F)F)n2)sc(C)c1C	i
O=C(Cn1c(=O)oc2ccccc21)N1CCC(N2CC3CC(C2)[C@H]2CCCC(=O)N2C3)CC1 (stereo not given in full)	-13.7%
CCCn1cc(S(=O)(=O)c2ccc(C)c(C)c2)c(=O)c2cc(F)c(N3CCCCC3)cc21	1.4%
CCOC(=O)c1ccc(NC(=O)CSc2nnc3c4ccccc4n(CC)c3n2)cc1	7.4%
COCCN1C[C@H]2CN(C(=O)NCc3ccccc3)CCN2C1=O	-9.5%[44.1 µM]
C[C@]1(CO)[C@H]2Cc3sc(NC(=O)c4ccc(F)cc4)nc3[C@@H](CC(=O)N3CCCCC3)[C@]2(C)CC[C@H]1O	i
O=C1Nc2ccccc2O[C@H]2C[C@@H]1N(C1CCCC1)C2	15.9%[44.1 µM]
Cc1ccccc1-c1cnc2n[nH]c(-c3ccccc3)c2n1	i
COCC(=O)NC[C@@H]1C=C(C)[C@H](Cc2nnc(-c3cncn3C)o2)C[C@H]1C(C)C	i
O=C(NC1CCN(c2ccc(F)cc2)C1=O)c1ccc(Cl)s1 (stereo not given)	i
O=C(NCc1ccco1)Nc1cccc(-c2ccc(N3CCCC3)nn2)c1	11.2µM*
COc1ccccc1CC(=O)N1CC[C@@H](NC(=O)c2cnccn2)[C@H](O)C1	5.5%
CCn1cc(C(=O)NCCc2ccccc2)c(=O)c2cc(S(=O)(=O)N3CCOCC3)ccc21	-7.1%
SMILES	Pf Dd2 inh
CCOC(=O)C1=C(CN(CC)Cc2ccccc2)NC(=O)NC1c1ccc(Cl)cc1 (stereo not given)	i
CCC1=C(C(=O)OC)C(c2cccc(C)c2)N2C(CC(=O)N3CCOCC3)=CSC2=N1 (stereo not given)	-29.0%
CCN1C(=O)COC[C@@H]1[C@H](O)c1ccc(NC(=O)c2cccs2)cc1	i
CSc1cccc(N2C(=O)[C@@H]3C[C@@H](NC(=O)c4cccn4C)CCN3C2=O)c1	10µM*
O=C1N[C@H](CCC(=O)N2CCC(c3nc4ccccc4[nH]3)CC2)C(=O)Nc2ccccc21	-28.6%
CN1CC2(CCN(c3nccc(N)n3)CC2)CC1C(=O)O (stereo not given)	-12.6%
CCc1ccc(-c2cn3c(n2)sc2cc(C(=O)NCCCc4ccccc4)ccc23)cc1	i
COc1ccc(OC)c(CCNc2ncnc3onc(-c4ccc(Cl)cc4)c23)c1	11.2µM*
O=C1Nc2ccccc2CN(Cc2ccncc2)C12CCNCC2	0.5%
Cc1cccc(OCCCCn2c(C3CC(=O)N(c4ccccc4Cl)C3)nc3ccccc32)c1 (stereo not given)	3.16µM*
CNc1nc2c(c(C(=O)N3CCCC3)n1)CN(C(=O)Cn1nc(C)cc1C)CC2	-4.3%
COc1ccc(N2CC3CCC(C2)N3[S+](C)(=O)[O-])cc1	14.5%
O=C(CN1CCOC1=O)N1CCC2(CCC(=O)N(CCCn3ccnc3)C2)CC1	-15.3%
Cn1cc(-c2ccc([S+](C)(=O)[O-])cc2)c2nc(CNc3ccccc3)cn2c1=O	-13.9%[44.1 µM]
COc1ccccc1C(=O)NCCC1CCN(C(=O)Nc2ccccc2F)CC1	1.2%
COc1cccc(CN2CC[C@@H]3C(=O)NCCCCCCN(Cc4ccncc4)[C@@H]3C2)n1	3.98µM*
